Experimental data: PubChem BioAssay (NCI)
About 79,000 compounds went through this panel and 15% of them were active in at least one assay; those are over-represented in the sample as a whole. Calls of active or inactive are those of the source. Rule as the data show it: active = growth inhibition above about 70%; inactive = the rest.

Columns and labels:
[1] = NCI Yeast Anticancer Drug Screen. Data for the rad50 strain (AID 155);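 also: 0% = growth of vehicle-only cultures of the same strain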; conditions: S. cerevisiae rad50 strain growth inhibition, hits give high values
Procedure, shortened: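 Growth of the mutant yeast was measured after compound exposure and referenced to vehicle-treated cultures.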

[2] = NCI Yeast Anticancer Drug Screen. Data for the mec2-1 strain (AID 157); conditions: S. cerevisiae mec2-1 strain, hits give high values
Procedure, shortened: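 Growth inhibition is read against vehicle-treated controls after compound exposure of the mec2-1 yeast strain, which is defective in DNA damage repair or cell cycle control.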

[3] = NCI Yeast Anticancer Drug Screen. Data for the sgs1 mgt1 strain (AID 161);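 also: 0% = growth of cultures given vehicle only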; conditions: S. cerevisiae sgs1 mgt1 strain, hits give high values
Procedure, shortened: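 Growth of a repair-deficient yeast mutant was monitored after compound treatment and expressed as inhibition relative to vehicle-treated cultures.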

[4] = NCI Yeast Anticancer Drug Screen. Data for the cln2 rad14 strain (AID 165);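 also: 0% = growth equal to vehicle treated cultures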; conditions: S. cerevisiae cln2 rad14 strain, hits give high values
Procedure, shortened: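 Growth inhibition, relative to vehicle-treated controls, is the read-out. The test organism is a yeast strain with defined genetic alterations, cln2 rad14.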

[5] = NCI Yeast Anticancer Drug Screen. Data for the bub3 strain (AID 167); conditions: S. cerevisiae bub3 mutant strain, hits give high values
Procedure, shortened: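 Whole-cell yeast assay. The mutant strain was incubated with compounds, and growth inhibition was determined by comparison with vehicle-treated cells.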

[6] = NCI Yeast Anticancer Drug Screen. Data for the mlh1 rad18 strain (AID 175); conditions: S. cerevisiae mlh1 rad18 strain growth inhibition, hits give high values
Procedure, shortened: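 Cells of a genetically altered yeast strain, deficient in DNA damage repair, were treated with compound. Their growth was then compared with that of vehicle-treated cultures to give inhibition.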

[7] = at 5.0 µM (retest, dose inferred, filed as 0.5)
[8] = at 50.0 µM (retest, dose inferred, filed as 5.0)

Measured: growth inhibition

COC(=O)C(O)(/C(=N\O)c1ccccc1)c1ccccc1 (configuration not stated)
inactive: [1]; [7] 0% | [1]; [8] 0% | [1]; at 50.0 µM 4.8% | [2]; [7] 0% | [2]; [8] -1% | [2]; at 50.0 µM 16.7% | [3]; [7] 5% | [3]; [8] 0% | [3]; at 50.0 µM 25.6% | [4]; [7] -1% | [4]; [8] -5% | [5]; [7] 0% | [5]; [8] -8% | [5]; at 50.0 µM 29.1% | [6]; [7] 0% | [6]; [8] -2% | [6]; at 50.0 µM 8.35%
active: [4]; at 50.0 µM 71.1%

COc1c(O)cc2c(c1O)C(=O)C1=C(CCCC1)C2=O
inactive: [1]; [7] -4% | [1]; [8] 63% | [1]; at 50.0 µM 47.1% | [2]; [7] 2% | [2]; [8] 49% | [2]; at 50.0 µM 22.2% | [3]; [7] 4% | [3]; at 50.0 µM 62.1% | [4]; [7] -5% | [4]; [8] 22% | [4]; at 50.0 µM 38.9% | [5]; [7] 11% | [5]; at 50.0 µM 65% | [6]; [7] 2% | [6]; at 50.0 µM 21.3%
active: [3]; [8] 88% | [5]; [8] 80% | [6]; [8] 70%

Nc1ccc2c(c1)S(=O)(=O)c1cc(N)ccc1-2
inactive: [1]; [7] 22% | [1]; [8] 27% | [1]; at 50.0 µM 41.4% | [2]; [7] 19% | [2]; [8] 15% | [2]; at 50.0 µM 18.8% | [3]; [7] 20% | [3]; [8] 19% | [3]; at 50.0 µM -29% | [4]; [7] 18% | [4]; [8] 25% | [4]; at 50.0 µM 5.8% | [5]; [7] 22% | [5]; [8] 27% | [5]; at 50.0 µM -17.8% | [6]; [7] 26% | [6]; [8] 25% | [6]; at 50.0 µM -43.8%

CCOC(=O)C(C#N)c1cc(O)c(C(C#N)C(=O)OCC)cc1O (configuration not stated)
inactive: [1]; [7] -2% | [1]; [8] -2% | [1]; at 50.0 µM -5.45% | [2]; [7] -3% | [2]; [8] -4% | [2]; at 50.0 µM 6.85% | [3]; [7] -4% | [3]; [8] -6% | [3]; at 50.0 µM -1.65% | [4]; [7] 0% | [4]; [8] -10% | [4]; at 50.0 µM 55.5% | [5]; [7] -1% | [5]; [8] -5% | [5]; at 50.0 µM 13.4% | [6]; [7] -2% | [6]; [8] -5% | [6]; at 50.0 µM -6.9%

CC(=O)N/N=C1/CC[C@@]2(C)C(=CC[C@H]3C4CCC(C(C)CCCC(C)C)[C@@]4(C)CCC32)C1(C)C (some centres not stated)
active: [1]; [8] 79% | [2]; [8] 83% | [3]; [8] 84% | [4]; [8] 74% | [5]; [8] 70% | [6]; [8] 90%
inactive: [1]; [7] -23% | [1]; at 50.0 µM 31.6% | [2]; [7] -14% | [2]; at 50.0 µM 6.35% | [3]; [7] -7% | [3]; at 50.0 µM 24.8% | [4]; [7] -11% | [4]; at 50.0 µM 55.1% | [5]; [7] -10% | [5]; at 50.0 µM 29.6% | [6]; [7] -12% | [6]; at 50.0 µM 1.3%

CC12CCC(O)CC1=CCC1C2CCC2(C)/C(=C\C#N)CCC12 (configuration not stated)
active: [2]; [8] 78% | [3]; [8] 90% | [4]; [8] 81% | [5]; [8] 87% | [6]; [8] 97% | [6]; at 50.0 µM 73.9%
inactive: [1]; [7] -6% | [1]; [8] 53% | [1]; at 50.0 µM 69.2% | [2]; [7] 5% | [2]; at 50.0 µM 9.9% | [3]; [7] 11% | [3]; at 50.0 µM 52.3% | [4]; [7] 2% | [4]; at 50.0 µM -1.95% | [5]; [7] 2% | [5]; at 50.0 µM 31.3% | [6]; [7] -8%

CN(C)c1ccccc1CCCCCCc1ccccc1N(C)C
active: [1]; at 50.0 µM 84% | [2]; at 50.0 µM 74.7% | [3]; [7] 76% | [3]; [8] 72% | [3]; at 50.0 µM 87.8% | [4]; [7] 79% | [4]; [8] 82% | [4]; at 50.0 µM 85.2% | [5]; at 50.0 µM 80.5% | [6]; at 50.0 µM 76.3%
inactive: [1]; [7] 54% | [1]; [8] 59% | [2]; [7] 55% | [2]; [8] 57% | [5]; [7] 67% | [5]; [8] 50% | [6]; [7] 38% | [6]; [8] 43%

COC(CO)(OC)c1ccccc1
inactive: [1]; [7] -163% | [1]; [8] -65% | [1]; at 50.0 µM -0.65% | [2]; [7] -50% | [2]; [8] -50% | [2]; at 50.0 µM -2.9% | [3]; [7] -66% | [3]; [8] -49% | [3]; at 50.0 µM -9% | [4]; [7] -63% | [4]; [8] -70% | [4]; at 50.0 µM 25.6% | [5]; [7] -70% | [5]; [8] -71% | [5]; at 50.0 µM -29.1% | [6]; [7] -128% | [6]; [8] -130% | [6]; at 50.0 µM 3.5%

O=C1NCCCNCCCNCCCNC(=O)c2cccc1n2
inactive: [1]; [7] 32% | [1]; [8] 30% | [1]; at 50.0 µM -41.7% | [2]; [7] 23% | [2]; [8] 21% | [2]; at 50.0 µM -30.6% | [3]; [7] 21% | [3]; [8] 24% | [3]; at 50.0 µM -18.1% | [4]; [7] 18% | [4]; [8] 28% | [4]; at 50.0 µM 5.3% | [5]; [7] 23% | [5]; [8] 26% | [5]; at 50.0 µM 0.55% | [6]; [7] 29% | [6]; [8] 26% | [6]; at 50.0 µM -15.2%
